Assay [1] is described as follows: VALA_MIGHUV1_ScratchOnly_WoundArea: VALA Sciences human Umbilical Vein Endothelial Cell Migration (MIGHUV) Assay, Area of Scratch Wound Inhibited Recovery (AID 2284336; active = hit-call score of the fitted dose curve at least 0.9, where 1 is the maximum). Summed up:
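HUVEC monolayers (9000 cells/well) were scratched after 24 h, dosed within 30 min (six concentrations, triplicate, 0.1% DMSO), allowed 24 h recovery, then fixed. Hoechst-stained nuclei in the wound imaged; cytochalasin D as reference.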

Assay [2] can be described thus: VALA_TUBHUV_Agonist_TubuleLength: VALA Sciences human Umbilical Vein Endothelial Tubule Formation (TUBHUV) Agonism Assay (AID 2284337; active = hit-call score of the fitted dose curve at least 0.9, where 1 is the maximum). An outline of the steps: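 HUVEC co-cultured with fibroblasts (1:3) 3 days in 10 ng/ml VEGF, then 3 days with compound plus VEGF; 0.1 % DMSO neutral control. Fixed, nuclear and CD31 stained; tubule length by fluorescence imaging.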

The nature of assay [3]: VALA_TUBIPS_Agonist_CellCount: Viability Assessment in the VALA Sciences human iPS-derived Endothelial Tubule Formation (TUBIPS) Agonism Assay (AID 2284338; active = hit-call score of the fitted dose curve at least 0.9, where 1 is the maximum). The protocol:
VALA_TUBIPS_Agonist is a cell-based, multiplexed assay that uses human iPS-derived endothelial cells (iPSC). Measurements were taken 72 hours after chemical dosing in a 96-well plate.VALA_TUBIPS_Agonist_CellCount is the one of two assay components measured from the VALA_TUBIPS_Agonist assay. It is designed to make measurements of viability, a form of viability reporter, as detected with fluorescence intensity signals by HCS Fluorescent Imaging technology. Data from the assay component VALA_TUBIPS_Agonist_CellCount was analyzed at the endpoint, VALA_TUBIPS_Agonist_CellCount, in the positive analysis fitting direction relative to DMSO as the negative control and baseline of activity. Using a type of viability reporter, loss-of-signal activity can be used to understand viability. To generalize the intended target to other relatable targets, this assay endpoint is annotated to the cell cycle intended target family, where the subfamily is cell count.
This HUVEC-HDF assay was designed to detect chemical suppression of tubulogenesis, i.e. antagonism. To measure tubulogenesis antagonism, HUVEC cells were co-cultured with HDF cells at a 1:3 ratio for 3-days in 10 ng/ml VEGF (i.e., favorable conditions with growth factors), then changed to assay medium containing 10 ng/ml VEGF and ToxCast compounds for an additional 3-day period. […]

Assay [4] concerns SRY-box transcription factor 17 (SOX17) Protein Expression, Deisenroth Lab, SOX17 (gene 64321). The experiment in a line: CCTE_Deisenroth_DEVTOX-GLR_legacy_Sox17: (Legacy) CCTE's DevTox GLR-Endo Assay Evaluation of SRY-box transcription factor 17 (SOX17) Protein Expression, Deisenroth Lab (AID 2284341). Conditions: actives raise or lower the signal. An outline of the steps: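 RUES2-GLR human pluripotent cells differentiated toward endoderm for 48 h, dosed twice at 24 h intervals (1 nM–200 uM, 10 points). Imaging gives % SOX17+ cells (intensity >5x BMAD above pluripotent control median); bidirectional fit versus 0.2% DMSO.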

Assay [5] relates to SRY-box transcription factor 2 (SOX2) Protein Expression, Deisenroth Lab, SOX2 (gene 6657). The assay can be described thus: CCTE_Deisenroth_DEVTOX-GLR_legacy_Sox2: (Legacy) CCTE's DevTox GLR-Endo Assay Evaluation of SRY-box transcription factor 2 (SOX2) Protein Expression, Deisenroth Lab (AID 2284346). Summed up: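 RUES2-GLR human pluripotent cells were differentiated for 48 h with two chemical doses 24 h apart, over 1 nM-200 uM. Sox2+ cells were those above 5x BMAD of the endoderm-control median; percent Sox2+ minus the 0.2% DMSO median was used, from n=4 replicates.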

Assay [6] deals with SRY-box transcription factor 17 (SOX17) Protein Expression, Deisenroth Lab, SOX17 (gene 64321). The experiment in a line: CCTE_Deisenroth_DEVTOX-GLR_Endo_SOX17: CCTE's DevTox GLR-Endo Assay Evaluation of SRY-box transcription factor 17 (SOX17) Protein Expression, Deisenroth Lab (AID 2284413). An outline of the steps: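 RUES2-GLR human pluripotent cells were differentiated toward endoderm for 48 h and received two compound doses 24 h apart (1 nM - 200 uM, 10 points). High-content imaging of fixed cells gave the percent SOX17+ cells per cell count, expressed as percent change versus 0.2% DMSO.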

Assay [7] has as its system Brachyury (BRA) Protein Expression, TBXT (gene 6862). The assay can be described thus: CCTE_Deisenroth_DEVTOX-GLR_Endo_BRA: CCTE's DevTox GLR-Endo Assay Evaluation of Brachyury (BRA) Protein Expression, Deisenroth Lab (AID 2284417). Summed up:
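RUES2-GLR pluripotent cells differentiated 48 h with two chemical exposures 24 h apart, 10-point range 1 nM - 200 uM. Percentage of BRA+ cells per total count by high-content imaging, minus 0.2% DMSO control.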

Assay [8] can be described thus: CCTE_Deisenroth_DEVTOX-GLR_Endo_CellCount: Viability Assessment in CCTE's DevTox GLR-Endo Assay, Deisenroth Lab (AID 2284420). An outline of the steps: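 Human pluripotent RUES2-GLR line; 24 h pre-seed; 48 h endoderm-directed differentiation; 2 doses, q24h; 10 conc., 1 nM - 200 uM; fix + nuclear dye; 5 fields/well imaged; readout = nuclei count, % change vs 0.2% DMSO; n=4.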

The subject of assay [9] is SRY-box transcription factor 2 (SOX2) Protein Expression, Deisenroth Lab, SOX2 (gene 6657). The experiment in a line: CCTE_Deisenroth_DEVTOX-GLR_Pluri_SOX2: CCTE's DevTox GLR-Pluri Assay Evaluation of SRY-box transcription factor 2 (SOX2) Protein Expression, Deisenroth Lab (AID 2284428). An outline of the steps:
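Steps: seed RUES2-GLR cells for 24 h; start 48 h differentiation in defined media; dose test chemicals at 0 and 24 h (1 nM–200 uM); fix, stain nuclei, image; compute SOX2+ percentage against 0.2% DMSO wells.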

In assay [10] the test system is Brachyury (BRA) Protein Expression, Deisenroth Lab, TBXT (gene 6862). The experiment in a line: CCTE_Deisenroth_DEVTOX-GLR_Pluri_BRA: CCTE's DevTox GLR-Pluri Assay Evaluation of Brachyury (BRA) Protein Expression, Deisenroth Lab (AID 2284429; active = hit-call score of the fitted dose curve at least 0.9, where 1 is the maximum). An outline of the steps:
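RUES2-GLR human pluripotent cells differentiated 48 hours with two chemical exposures 24 hours apart, 10-point series 1 nM–200 uM. Fixed, nuclear-stained, imaged; endpoint is percent BRA+ cells minus 0.2% DMSO control.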

A short description of assay [11]: CCTE_Deisenroth_DEVTOX-GLR_Pluri_CellCount: Viability Assessment in CCTE's DevTox GLR-Pluri Assay Evaluation of Total Cell Counts, Deisenroth Lab (AID 2284430). An outline of the steps: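 RUES2-GLR human pluripotent cells, seeded 24 h, then differentiated 48 h with two chemical exposures 24 h apart; 10-point series 1 nM - 200 uM. Fixed, nuclear-stained, imaged (5 fields/well); nuclei count as % change vs 0.2% DMSO.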

Assay [12] deals with SERPINA7 (gene 6906). The assay can be described thus: CCTE_GLTED_hTBG: CCTE's human Thyroxine-binding Globulin (TBG) Inhibition Assay, Great Lakes Toxicology and Ecology Division (GLTED) Lab (AID 2284343; active = hit-call score of the fitted dose curve at least 0.9, where 1 is the maximum;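 also: active chemicals lower fluorescence versus DMSO baseline by displacing probe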). Summed up:
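hTBG + test chem, 2 h; ANSA probe displacement; fluorescence readout ex380/em475; DMSO = neg ctrl/baseline; cell-free.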

Assay [13] relates to TTR (gene 7276). The experiment in a line: CCTE_GLTED_hTTR_0.125uM: CCTE's human Transthyretin (hTTR) Inhibition Assay, with 0.125uM TTR, Great Lakes Toxicology and Ecology Division (GLTED) Lab (AID 2284431).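 Also: hits lower the fluorescence signal relative to DMSO baseline.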 An outline of the steps:
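Fluorescence (380 ex, 475 em) reported the ANSA probe remaining bound to 0.125uM human transthyretin. Chemicals were incubated with the protein for 2 hours; activity was scored as loss of signal against DMSO negative control.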

Assay [14] concerns SRY-box transcription factor 2 (SOX2) Protein Expression, Deisenroth Lab, SOX2 (gene 6657). The experiment in a line: CCTE_Deisenroth_DEVTOX-GLR_Endo_SOX2: CCTE's DevTox GLR-Endo Assay Evaluation of SRY-box transcription factor 2 (SOX2) Protein Expression, Deisenroth Lab (AID 2284412; active = hit-call score of the fitted dose curve at least 0.9, where 1 is the maximum). Summed up:
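RUES2-GLR human pluripotent cells were seeded 24 h, then differentiated 48 h with two chemical exposures 24 h apart. Cells were fixed, nuclei stained and imaged by high-content microscopy. Endpoint is %SOX2+ cells over cell count, minus 0.2% DMSO control; 10-point series 1 nM–200 uM.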

A short description of assay [15]: CCTE_Mundy_HCI_iCellGluta_NOG_NeuronCount: CCTE's Neurite Outgrowth Assay in iCellGluta cells for Neuron Count, Mundy Lab (AID 2284340; active = hit-call score of the fitted dose curve at least 0.9, where 1 is the maximum;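 also: cells fixed about 48 h after compound addition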). An outline of the steps: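 Neuron count read by automated high-content imaging of Hoechst 33342 and betaIII-tubulin/Alexa Fluor-488 labelling in human iPSC glutamatergic neurons. Activity fitted relative to DMSO.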
Assay [16] can be described thus: CCTE_Mundy_HCI_iCellGluta_NOG_NeuriteCount: CCTE's Neurite Outgrowth Assay in iCellGluta cells for Neurite Count, Mundy Lab (AID 2284342; active = hit-call score of the fitted dose curve at least 0.9, where 1 is the maximum;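 also: chemical exposure about 48 hours starting 2 hours after plating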).

Values joined by “and” are separate entries in the source; they are usually repeats but may differ in a detail not shown here. Equal entries are not always repeated. Inconclusive results are not listed. Active and inactive are the calls of the source. The calls were made as follows, unless noted: active = hit-call score of the fitted dose curve at least 0.9, where 1 is the maximum; inactive = score below 0.9.

In the case of `CC(C)c1cccc(C(C)C)c1N1C(=O)c2ccc(O)cc2C1=O`, the concentration at half-maximal activity (AC50) – broadly, the concentration at which the activity in the assay is half-maximal – was 5.98 µM (active) and 22.1 µM (active) in assay [1]; 85 µM (active) and 7.58 µM (active) in assay [2]; 80.2 µM (active) in assay [3].

On to `O=C1CCC(N2C(=O)c3ccccc3C2=O)C(=O)N1` (stereo not drawn), for which the half-maximal activity concentration (AC50) in [4] was 1.44 µM (active); in assay [6] it was 1.56 µM (active). The call in assay [5], in assay [7], in assay [8], in [9], in [10] and in assay [11] was inactive.

With `O=C(O)c1cccc(Oc2ccccc2)c1`, the half-maximal activity concentration (AC50) in assay [12] was 19.2 µM (active); in assay [13], 0.542 µM (active).

For the compound `Nc1ccc(Nc2ccccc2)cc1`, the AC50 in [12] is 50 µM (active); in [13] it was 31.5 µM (active).

On to `C[C@](N)(Cc1ccc(O)c(O)c1)C(=O)O`, for which the compound was called inactive in [4], in assay [5], in assay [14], in [6], in assay [7] and in assay [8]. Moreover, the call in assay [11] was inactive. The concentration at half-maximal activity (AC50) in assay [9] was 0.308 µM (active); in [10], 153 µM (active).

Consider `COC(=O)c1c(Cl)c(Cl)c(C(=O)OC)c(Cl)c1Cl`, for which, in assay [13], the AC50 was 0.0546 µM (active).

On to `CC[C@H]1OC(=O)[C@H](C)[C@@H](O[C@H]2C[C@@](C)(OC)[C@@H](O)[C@H](C)O2)[C@H](C)[C@@H](O[C@@H]2O[C@H](C)C[C@H](N(C)C)[C@H]2O)[C@](C)(O)C[C@@H](C)C(=O)[C@H](C)[C@@H](O)[C@]1(C)O`, for which the compound was classed as inactive in assay [15] and in assay [16].

As for `Oc1ccc2c(c1)-c1ccccc1C2`, the half-maximal activity concentration (AC50) is 19.4 µM (active) in assay [12] and 7.96 µM (active) in assay [13].

As for `Nc1nc2ncc(CNc3ccc(C(=O)N[C@@H](CCC(=O)O)C(=O)O)cc3)nc2c(=O)[nH]1`, the compound was called inactive in assay [4], in assay [5], in [14], in assay [6], in [7] and in [8]. The outcome in [9] and in assay [11] was inactive.

With `Cn1cnc([N+](=O)[O-])c1Sc1ncnc2nc[nH]c12`, in [13], the AC50 was 25.1 µM (active).

The values are drawn from PubChem BioAssay (EPA / NIEHS).
